# PubChem BioAssay (Tox21)
# A number with no mark means an inactive call. Records with an inconclusive call do not appear. A call without a number means that no potency is given here. Calls of active or inactive are those of the source. Unless noted, calls follow the shape of the full dose curve.
# Legend:
# [1] = Nuclear factor erythroid 2-related factor 2/antioxidant responsive element (Nrf2/ARE) small molecule agonists: qHTS cell viability counter screen in human keratinocytes (AID 1919968; active = well fitted curve in the direction sought with a large enough effect in the repeat runs; an effect the other way counts as inactive or inconclusive; also: nearly all actives have a fitted effect of over 55% in size; also: potency is read from the fitted curve at half-maximal effect)
# Summary of the method: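 Seed 1,500 KeratinoSens cells per well, then incubate 5 h at 37 C/5% CO2. Add compounds in DMSO and incubate 23 h. Add CellTiter-Fluor, wait 1 h and read fluorescence.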
# [2] = target: KiSS-1 receptor (Homo sapiens) (UniProt Q969F8); assay: Human kisspeptin (KISS1R) small molecule agonists, calcium flux assay in KISS1R-HEK293 cells (AID 1920064; active = well fitted curve in the direction sought with a large enough effect in the repeat runs; an effect the other way counts as inactive or inconclusive)
# KiSS-1 receptor (Homo sapiens), sequence (Q969F8 whole entry, looked up): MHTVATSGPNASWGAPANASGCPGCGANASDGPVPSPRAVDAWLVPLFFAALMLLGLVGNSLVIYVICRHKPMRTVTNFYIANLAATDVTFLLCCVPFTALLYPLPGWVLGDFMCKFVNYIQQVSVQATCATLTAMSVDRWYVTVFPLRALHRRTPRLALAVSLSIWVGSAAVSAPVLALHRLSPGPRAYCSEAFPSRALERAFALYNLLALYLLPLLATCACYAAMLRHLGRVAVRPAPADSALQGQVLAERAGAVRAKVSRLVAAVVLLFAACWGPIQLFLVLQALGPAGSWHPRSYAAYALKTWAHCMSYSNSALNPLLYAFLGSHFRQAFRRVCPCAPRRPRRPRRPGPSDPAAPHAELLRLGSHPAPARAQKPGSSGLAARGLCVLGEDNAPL
# Summary of the method: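 Cells plated and incubated 18 h; dye added, 1 h at 37 C; compounds in DMSO pinned in; signal read at 480/540 nm every second for 3 min. Each compound tested at 15 concentrations in triplicate.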
# [3] = G protein-coupled receptor (GPCR) small molecule agonists, calcium flux assay: HEK293 wild type cell line counter screen (AID 1920065); also: potency is read from the fitted curve at half-maximal effect
# Summary of the method: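 Counter-screen of the Tox21 10K library for non-specific calcium release: dye-loaded cells received compounds in DMSO and were monitored by kinetic fluorescence (480/540 nm, 3 min). Fifteen concentrations, run in triplicate.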
# [4] = p53 small molecule agonists, cell-based qHTS assay with human liver microsomes: qHTS cell viability counter screen (AID 1963579); also: nearly all actives have a fitted effect of over 45% in size; also: potency is read from the fitted curve at half-maximal effect
# Summary of the method: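 Viability of p53RE-bla cells is measured as CellTiter-Glo luminescence following a 16 h, 37 C incubation with compound, liver microsomes from human donors and NADPH.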
# [5] = p53 small molecule agonists, cell-based qHTS assay with rat liver microsomes: qHTS cell viability counter screen (AID 1963580); also: nearly all actives have a fitted effect of over 45% in size; also: potency is read from the fitted curve at half-maximal effect
# Summary of the method: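 Intracellular ATP, by CellTiter-Glo luminescence, defines viability. HCT-116 p53RE-bla cells, 4,000 per well, were compound-treated in the presence of rat liver microsomes and NADPH for 16 h at 37 C.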
# [6] = p53 small molecule agonists, cell-based qHTS assay: qHTS cell viability counter screen (AID 1963581); also: nearly all actives have a fitted effect of over 45% in size; also: potency is read from the fitted curve at half-maximal effect
# Summary of the method: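 Cells: HCT-116 with p53 response element-driven beta-lactamase. Treatment: 16 h, 37 C, compounds in DMSO. Read: CellTiter-Glo luminescence after 30 min RT.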
# [7] = target: 5-hydroxytryptamine receptor 2A (Homo sapiens) (UniProt P28223); assay: 5-hydroxytryptamine receptor 2A (HTR2A) small molecule antagonists, cell-based qHTS assay (AID 1963586); also: nearly all actives have a fitted effect of over 45% in size; also: potency is read from the fitted curve at half-maximal effect
# 5-hydroxytryptamine receptor 2A (Homo sapiens), sequence (P28223 whole entry, looked up): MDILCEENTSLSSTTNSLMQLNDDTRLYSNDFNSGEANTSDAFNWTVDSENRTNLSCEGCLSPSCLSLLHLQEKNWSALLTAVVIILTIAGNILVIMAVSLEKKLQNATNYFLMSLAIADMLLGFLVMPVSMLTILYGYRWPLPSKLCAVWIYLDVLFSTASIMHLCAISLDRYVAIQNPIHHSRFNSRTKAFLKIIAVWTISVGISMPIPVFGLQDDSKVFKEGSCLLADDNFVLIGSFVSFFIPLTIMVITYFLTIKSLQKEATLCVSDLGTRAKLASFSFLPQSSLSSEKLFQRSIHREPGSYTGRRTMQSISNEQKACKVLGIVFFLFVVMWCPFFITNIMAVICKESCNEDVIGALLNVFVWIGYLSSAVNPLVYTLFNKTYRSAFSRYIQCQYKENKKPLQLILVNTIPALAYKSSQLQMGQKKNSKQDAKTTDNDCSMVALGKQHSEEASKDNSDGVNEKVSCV
# Summary of the method: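 Antagonist-mode intracellular calcium assay: DOI (4 nM) added after 5 min compound pre-incubation at room temperature to dye-loaded HTR2A-CHO cells. Fluorescence followed for 3 min, sampled every second.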
# [8] = target: Muscarinic acetylcholine receptor M1 (Homo sapiens) (UniProt P11229); assay: Cholinergic receptor muscarinic 1 (CHRM1) small molecule antagonists, cell-based qHTS assay (AID 1963588); also: nearly all actives have a fitted effect of over 40% in size
# Muscarinic acetylcholine receptor M1 (Homo sapiens), sequence (P11229 whole entry, looked up): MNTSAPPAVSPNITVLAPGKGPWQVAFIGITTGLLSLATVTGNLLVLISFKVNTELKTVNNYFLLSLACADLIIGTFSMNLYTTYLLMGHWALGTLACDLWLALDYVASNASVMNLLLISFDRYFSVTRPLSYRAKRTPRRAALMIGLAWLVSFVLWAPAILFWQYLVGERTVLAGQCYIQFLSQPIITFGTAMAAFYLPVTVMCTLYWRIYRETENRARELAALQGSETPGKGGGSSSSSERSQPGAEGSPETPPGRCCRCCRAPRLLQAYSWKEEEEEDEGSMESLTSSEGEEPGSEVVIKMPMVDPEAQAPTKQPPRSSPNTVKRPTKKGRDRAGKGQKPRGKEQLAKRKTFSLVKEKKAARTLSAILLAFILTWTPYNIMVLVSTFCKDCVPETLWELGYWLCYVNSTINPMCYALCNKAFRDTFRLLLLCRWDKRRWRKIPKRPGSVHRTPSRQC
# Summary of the method: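 CHRM1-CHO calcium-flux assay, antagonist mode. Cells were seeded 18 h, dye-loaded 1 h at 37 C and given compound for 5 min at RT, then acetylcholine was added at 50nM. FDSS fluorescence was read 3 min; 15 concentrations, three runs.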
# [9] = cAMP Responsive Elements (CRE) small molecule agonists, cell-based qHTS assay (AID 1963590)
# Summary of the method: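 Agonist mode qHTS in CRE-bla HEK 293T cells: compounds dosed from DMSO for 3 h at 37 C/5% CO2, followed by LiveBLAzer B/G FRET substrate for 2 h at room temperature.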
# [10] = target: Beta-2 adrenergic receptor (Homo sapiens) (UniProt P07550); assay: Adrenergic beta2 receptor (ADRB2) small molecule antagonists, cell-based qHTS assay (AID 1963592); also: series mostly up to about 92 µM; nearly all actives have a fitted effect of over 50% in size
# Beta-2 adrenergic receptor (Homo sapiens), sequence (P07550 whole entry, looked up): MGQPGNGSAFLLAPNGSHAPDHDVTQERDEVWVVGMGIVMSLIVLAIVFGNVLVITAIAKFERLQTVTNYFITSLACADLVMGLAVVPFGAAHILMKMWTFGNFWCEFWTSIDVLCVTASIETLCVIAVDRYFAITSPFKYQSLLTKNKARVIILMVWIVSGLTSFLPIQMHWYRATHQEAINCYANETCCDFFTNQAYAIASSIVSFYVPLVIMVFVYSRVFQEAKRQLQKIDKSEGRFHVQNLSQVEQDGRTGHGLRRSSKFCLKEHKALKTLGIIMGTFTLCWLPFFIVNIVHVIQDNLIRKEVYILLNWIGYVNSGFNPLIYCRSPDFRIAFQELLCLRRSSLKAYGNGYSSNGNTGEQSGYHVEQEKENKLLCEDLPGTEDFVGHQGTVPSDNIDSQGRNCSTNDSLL
# Summary of the method: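 Cells (CHO, stable ADRB2 overexpression) incubated 18-20hr at 37C; compounds added from DMSO; agonist mix (1nM isoproterenol, 100uM IBMX, 25uM Ro-20-1724) added; 0.5hr RT; d2-cAMP and anti-cAMP-cryptate added; 1hr RT; 665/615 nm read.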
# [11] = target: Beta-2 adrenergic receptor (Homo sapiens) (UniProt P07550); assay: Adrenergic beta2 receptor (ADRB2) small molecule agonists, cell-based qHTS assay (AID 1963593); also: potency is read from the fitted curve at half-maximal effect;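 as to activation: CHO cells stably overexpressing human ADRB2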
# Summary of the method: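 CHO cells stably over-expressing ADRB2 were plated overnight at 37C, then dosed with compounds plus a stimulation mix containing 100uM IBMX and 25uM Ro-20-1724 for 0.5hr at room temperature. cAMP was measured by HTRF competition, 1hr.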
# [12] = target: D(2) dopamine receptor (Homo sapiens) (UniProt P14416); assay: Dopamine D2 receptor (DRD2) small molecule agonists, cell-based qHTS assay (AID 1963594); also: nearly all actives have a fitted effect of over 35% in size
# D(2) dopamine receptor (Homo sapiens), sequence (P14416 whole entry, looked up): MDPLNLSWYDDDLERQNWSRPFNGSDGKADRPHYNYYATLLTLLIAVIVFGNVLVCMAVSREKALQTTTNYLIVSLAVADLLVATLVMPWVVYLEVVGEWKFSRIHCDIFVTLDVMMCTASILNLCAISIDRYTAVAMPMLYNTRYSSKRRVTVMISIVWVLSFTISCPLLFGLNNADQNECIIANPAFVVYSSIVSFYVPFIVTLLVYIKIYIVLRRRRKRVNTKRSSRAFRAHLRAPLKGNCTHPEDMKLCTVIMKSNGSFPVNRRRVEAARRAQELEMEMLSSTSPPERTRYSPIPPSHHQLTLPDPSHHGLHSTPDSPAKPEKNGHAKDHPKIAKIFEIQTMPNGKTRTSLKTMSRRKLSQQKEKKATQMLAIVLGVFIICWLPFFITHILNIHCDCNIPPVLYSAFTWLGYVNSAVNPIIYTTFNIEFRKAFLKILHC
# Summary of the method: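 cAMP accumulation in DRD2-HEK293 cells measured by HTRF after 1 h detection; compounds added 10 min before NKH477 (200nM […]) forskolin-analogue stimulation, 30 min at room temperature, with Ro20-1724 present at 0.1 mM final.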
# [13] = target: D(2) dopamine receptor (Homo sapiens) (UniProt P14416); assay: Dopamine D2 receptor (DRD2) small molecule antagonists, cell-based qHTS assay (AID 1963595; active = well fitted inhibition curve with a large enough effect in the signal ratio in the repeat runs, with a control signal flat; the % refers to the signal ratio; also: potency is read from the fitted curve at half-maximal effect)
# Summary of the method: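 HEK293 cells stably expressing DRD2 were preincubated with 0.1 mM Ro20-1724, then with compound for 10 min at room temperature. Cells were stimulated with 200 nM NKH477 plus 12 nM quinpirole for 30 min, and cAMP was read by HTRF.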
# [14] = cAMP Responsive Elements (CRE) small molecule antagonists, cell-based qHTS assay (AID 1963591; active = well fitted inhibition curve with a large enough effect in the signal ratio in the repeat runs, not every such curve was filed as active; the % refers to the signal ratio)
# Summary of the method: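 Antagonist mode: test compounds are co-incubated with the adenylyl cyclase activator NKH477 (0.25 uM final) on CRE-bla HEK293T cells for 3 h at 37 °C, followed by LiveBLAzer substrate loading.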
# [15] = target: 5-hydroxytryptamine receptor 2A (Homo sapiens) (UniProt P28223); assay: 5-hydroxytryptamine receptor 2A (HTR2A) small molecule agonists, cell-based qHTS assay (AID 1963587); also: nearly all actives have a fitted effect of over 30% in size; also: potency is read from the fitted curve at half-maximal effect
# Summary of the method: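 Kinetic calcium-flux fluorescence (2 min, 1 sec intervals) after compound addition in agonist mode. HTR2A-CHO cells were cultured 18 h, then dye-loaded 1 h at 37 C.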
# [16] = target: Muscarinic acetylcholine receptor M1 (Homo sapiens) (UniProt P11229); assay: Cholinergic receptor muscarinic 1 (CHRM1) small molecule agonists, cell-based qHTS assay (AID 1963589); also: nearly all actives have a fitted effect of over 35% in size
# Summary of the method: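 Agonist-mode qHTS in CHO cells stably carrying human muscarinic M1. Intracellular calcium is tracked by fluorescence every second after compound transfer; each compound runs at 15 concentrations in three independent runs.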
# [17] = p53 small molecule agonists, cell-based qHTS assay (AID 1963582; active = well fitted activation curve with a large enough effect in the signal ratio in the repeat runs, not every such curve was filed as active; the % refers to the signal ratio)
# Summary of the method: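 Quantitative HTS in p53RE-bla cells: after a 5 h settling period, compounds delivered in DMSO were left on cells for 16 h at 37 C, and reporter induction was measured as fluorescence following 2 h substrate loading.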
# [18] = p53 small molecule agonists, cell-based qHTS assay with human liver microsomes (AID 1963577);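 also: p53 response element beta-lactamase reporter cells with liver microsomes plus NADPH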
# Summary of the method: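 HLM-supplemented p53RE-bla reporter assay: 16 h compound exposure at 37 C, microsomes and NADPH each 0.5 mg/mL final, read by fluorescence intensity.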
# [19] = p53 small molecule agonists, cell-based qHTS assay with rat liver microsomes (AID 1963578)
# Summary of the method: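 Quantitative HTS of the Tox21 10K library: p53RE-bla cells, rat liver microsomes plus NADPH at 0.5 mg/mL final each, 16 h at 37 C, beta-lactamase fluorescence detection.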
# [20] = target: Gonadotropin-releasing hormone receptor (Homo sapiens) (UniProt P30968); assay: Human gonadotropin-releasing hormone receptor (GnRHR) small molecule agonists, calcium flux assay in GnRHR-HEK293 cells (AID 1920063); also: nearly all actives have a fitted effect of over 35% in size
# Gonadotropin-releasing hormone receptor (Homo sapiens), sequence (P30968 whole entry, looked up): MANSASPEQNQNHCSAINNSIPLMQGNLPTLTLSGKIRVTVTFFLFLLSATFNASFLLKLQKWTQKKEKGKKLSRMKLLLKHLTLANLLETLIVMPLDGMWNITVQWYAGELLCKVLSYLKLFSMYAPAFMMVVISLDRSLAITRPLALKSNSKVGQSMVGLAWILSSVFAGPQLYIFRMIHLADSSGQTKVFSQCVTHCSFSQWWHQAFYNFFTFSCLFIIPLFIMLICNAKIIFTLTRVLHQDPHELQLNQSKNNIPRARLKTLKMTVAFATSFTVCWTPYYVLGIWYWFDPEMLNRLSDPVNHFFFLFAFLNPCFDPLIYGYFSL
# Summary of the method: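 Cells: HEK293 stably expressing human GnRHR. Steps: overnight (18 h) culture, 1 h calcium dye loading at 37 C, compound addition, kinetic fluorescence read at 480/540 nm. Each compound tested at 15 concentrations in triplicate.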
Compound,Potency [1],Potency [2],Potency [3],Potency [4],Potency [5],Potency [6],Potency [7],Potency [8],Potency [9],Potency [10],Potency [11],Potency [12],Potency [13],Potency [14],Potency [15],Potency [16],Potency [17],Potency [18],Potency [19],Potency [20]
O=C(NC(=O)c1c(F)cccc1F)Nc1ccc(OC(F)(F)C(F)OC(F)(F)F)c(Cl)c1 (stereo not given),inactive,inactive,inactive,inactive,inactive,inactive,inactive,inactive,inactive,inactive,inactive,inactive,inactive,–,–,–,–,–,–,–
COC(=O)C1=CCCN(C)C1,inactive,inactive,inactive,inactive,inactive,–,inactive,–,inactive,inactive,inactive,inactive,inactive,inactive,–,–,–,–,–,–
COc1nn(C(=O)NS(=O)(=O)c2ccccc2OC(F)(F)F)c(=O)n1C,inactive,inactive,inactive,inactive,inactive,inactive,inactive,inactive,inactive,inactive,inactive,inactive,inactive,inactive,–,–,–,–,–,–
CC1C(=O)C[C@]2(C(C)C)C[C@H]12 (stereo not given in full),inactive,inactive,inactive,inactive,inactive,inactive,inactive,inactive,inactive,inactive,–,inactive,inactive,–,inactive,inactive,–,–,–,–
COC(=O)/C=C(\C)OP(=O)(OC)OC,inactive,inactive,inactive,inactive,inactive,inactive,inactive,inactive,inactive,inactive,17.2 µM (active),inactive,inactive,–,inactive,inactive,inactive,–,–,–
COP(=S)(OC)Oc1ccc(S(N)(=O)=O)cc1,inactive,–,inactive,inactive,inactive,inactive,inactive,inactive,inactive,inactive,–,inactive,inactive,inactive,inactive,inactive,inactive,–,–,–
N#CC(C#N)=NNc1cccc(Cl)c1,8.63 µM (active),–,2.45 µM (active),5.13 µM (active),–,–,inactive,inactive,–,–,–,inactive,inactive,–,inactive,inactive,inactive,inactive,inactive,–
O=CC=O,inactive,inactive,inactive,inactive,inactive,inactive,inactive,–,inactive,inactive,–,inactive,–,inactive,inactive,inactive,–,–,–,–
COC(=O)c1ccccc1S(=O)(=O)NC(=O)Nc1nc(C)cc(C)n1,inactive,inactive,inactive,inactive,–,inactive,inactive,inactive,inactive,inactive,–,inactive,inactive,inactive,inactive,inactive,–,–,–,–
CCOP(=S)(OCC)Oc1cc(-c2ccccc2)on1,inactive,inactive,inactive,inactive,inactive,inactive,inactive,inactive,–,inactive,–,inactive,inactive,–,inactive,inactive,inactive,–,–,–
CCCN1CCC[C@@H]2Cc3nc(N)ncc3C[C@H]21,inactive,–,inactive,inactive,–,inactive,inactive,inactive,inactive,inactive,inactive,–,–,–,8.49 µM (active),inactive,inactive,inactive,inactive,–
c1coc(-c2nc3ccccc3[nH]2)c1,inactive,inactive,inactive,inactive,inactive,inactive,inactive,inactive,inactive,inactive,inactive,inactive,inactive,inactive,inactive,inactive,inactive,inactive,inactive,inactive
CCCN(CCC)c1c([N+](=O)[O-])cc(S(N)(=O)=O)cc1[N+](=O)[O-],51.8 µM (active),inactive,inactive,38.8 µM (active),49.4 µM (active),–,inactive,–,–,–,–,–,30.6 µM (active),–,37 µM (active),–,–,–,–,–
CN(C)CCc1c[nH]c2ccccc12,inactive,inactive,–,–,inactive,–,–,inactive,inactive,inactive,inactive,inactive,inactive,–,0.0109 µM (active),inactive,–,–,–,–
CC1(C)CCC(Cc2ccc(Cl)cc2)C1(O)Cn1cncn1 (stereo not given),inactive,inactive,inactive,45.8 µM (active),inactive,inactive,16.8 µM (active),inactive,–,–,–,inactive,–,–,49 µM (active),–,–,–,–,–
CC(=O)C(Cl)(Cl)Cl,16.6 µM (active),inactive,inactive,inactive,–,24.8 µM (active),–,–,–,–,–,inactive,inactive,–,inactive,inactive,inactive,inactive,–,–
C=C(Cl)CSC(=S)N(CC)CC,inactive,inactive,inactive,inactive,inactive,–,–,inactive,inactive,inactive,–,inactive,inactive,–,inactive,inactive,inactive,inactive,–,–
O=[N+]([O-])c1cc(Cl)c(Cl)cc1Cl,inactive,inactive,inactive,inactive,inactive,inactive,inactive,inactive,inactive,–,–,–,inactive,inactive,inactive,inactive,–,–,–,–
Cc1cccc(C)c1NC1=NCCCS1,inactive,inactive,inactive,–,inactive,inactive,inactive,inactive,inactive,inactive,–,–,inactive,inactive,inactive,inactive,–,–,–,–
CCC1(c2cccc(O)c2)CCCCN(C)C1 (stereo not given),inactive,inactive,inactive,inactive,inactive,inactive,–,inactive,inactive,inactive,inactive,inactive,–,inactive,inactive,inactive,–,–,–,–
